Data: the supplement of paper PMC6992640
± gives the standard deviation of the averaged measurements.

Experiments:
Experiment in all cases: cell viability (% of vehicle); higher = less cytotoxic
Details in all cases: 10 µM; 72 h
HCI01 = system: HCI01 (cells of a triple-negative basal-like breast cancer xenograft)
HCI03 = system: HCI03 (cells of an ER-positive luminal breast cancer xenograft)
HCI09 = system: HCI09 (cells of a triple-negative luminal androgen receptor type breast cancer xenograft)
HCI11 = system: HCI11 (cells of an ER-positive luminal breast cancer xenograft)
HCI13 = system: HCI13 (cells of an ER-positive luminal breast cancer xenograft)
UCD52 = system: UCD52 (cells of a triple-negative basal-like breast cancer xenograft)
WHIM2 = system: WHIM2 (cells of a triple-negative basal-like breast cancer xenograft)
WHIM30 = system: WHIM30 (cells of a triple-negative basal-like breast cancer xenograft)
HCI16 = system: HCI16 (cells of a triple-negative basal-like breast cancer xenograft)
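Also: PDX cells carrying CMV promoter-driven luciferase, viability read as total photon flux per second by IVIS imaging following D-luciferin, vehicle control 0.1% DMSO.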

Compound	cell viability (HCI01)	cell viability (HCI03)	cell viability (HCI09)	cell viability (HCI11)	cell viability (HCI13)	cell viability (UCD52)	cell viability (WHIM2)	cell viability (WHIM30)	cell viability (HCI16)
Cc1onc(-c2ccccc2Cl)c1C(=O)NC1C(=O)N2C1SC(C)(C)C2C(=O)[O-].O.[Na+] (stereo not given) [Cloxacillin Sodium]	141 ± 32	176	161 ± 95	134	191 ± 2.4	154 ± 38	132 ± 37	199 ± 20	
Cl.O=C1NCC2(CCN(CCc3ccccc3)CC2)O1 [Fenspiride HCl]	118 ± 42	126	101 ± 14	98.4		99.1 ± 6.4	98.1 ± 4.1	93.8 ± 14	104
CCC1OC(=O)C(C)C(OC2CC(C)(OC)C(O)C(C)O2)C(C)C(OC2OC(C)CC(N(C)C)C2O)C(C)(O)CC(C)CN(C)C(C)C(O)C1(C)O (stereo not given) [Azithromycin]	145 ± 30	137	116 ± 5.9	121		105 ± 26	114.9 ± 1.1	119 ± 24	124
O=C(CCCN1CCN(c2ccccn2)CC1)c1ccc(F)cc1 [Azaperone]	119 ± 25	114	96.7 ± 2.1	121		66.9 ± 13	98.3 ± 4.7	85.8 ± 2.8	151
CC(C)Cn1cnc2c(N)nc3ccccc3c21 [Imiquimod]	92.9 ± 12	109	72.71 ± 0.55	42.7	91 ± 20	76.7 ± 1.4	115 ± 14	116 ± 8	
NCCc1cnc[nH]1.O=P(O)(O)O.O=P(O)(O)O [Histamine Phosphate]	117 ± 18	117	95.2 ± 15	98.4		99.9 ± 17	98.8 ± 4.3	149 ± 14	131
C=CCNC1=C2CC(C)CC(OC)C(O)C(C)C=C(C)C(OC(N)=O)C(OC)C=CC=C(C)C(=O)NC(=CC1=O)C2=O (stereo not given)	105 ± 37	57.1	26.7 ± 0.77	72.5		91.6 ± 5.4	63.25 ± 0.14	85.1 ± 8.4	106
C#CC1(O)CCC2C3CCc4cc(O)ccc4C3CCC21C (stereo not given) [Ethinyl Estradiol]	107 ± 7.8	119	103 ± 15	102		84 ± 3.5	107 ± 25	109 ± 21	93.3
C#CC1(O)CCC2C3CCC4=CC(=O)CCC4C3CCC21C (stereo not given) [Norethindrone]	91.4 ± 26	134	93.6 ± 6.6	97.8		93.3 ± 11	93.1 ± 21		128
CC(C)c1cc(C(=O)N2Cc3ccc(CN4CCN(C)CC4)cc3C2)c(O)cc1O	116 ± 49	43.7	25.4 ± 3.1	124		77.1 ± 2.9	75.3 ± 3.1	176 ± 25	109
CCCN(CCC)S(=O)(=O)c1ccc(C(=O)O)cc1 [Probenecid]	102 ± 37	142	125 ± 6.3	94.6		113 ± 6.4	92.7 ± 6.9	155 ± 8.7	145
CCN(CC)CC#CCOC(=O)C(O)(c1ccccc1)C1CCCCC1.Cl (stereo not given) [Oxybutynin chloride]	175 ± 51	170	139 ± 59	140		109 ± 10	166 ± 20	85.9 ± 14	178
